Laboratory results as given in PubChem BioAssay (NCI).
The panel holds about 83,000 compounds, 20% with a hit somewhere; the sample as a whole holds those more often.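 Single-concentration screen, 48 h exposure, 96-well plates. Endpoint: percent growth. Below 10 = active.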 Values without a mark were called inactive. The source made the active and inactive calls.

Key:
Experiment in all cases: NCI-60 one-dose screen, 48 h (100 = growth as untreated, 0 = no growth, -100 = all killed)
Conditions in all cases: 10 µM unless noted
[1] = tested on: NCI-H23 lung
[2] = tested on: NCI-H226 lung
[3] = tested on: NCI-H322M lung
[4] = tested on: HOP-62 NSCLC
[5] = tested on: NCI-H460 lung
[6] = tested on: HOP-92 NSCLC
[7] = tested on: NCI-H522 lung
[8] = tested on: A549/ATCC NSCLC
[9] = tested on: 786-0 renal
[10] = tested on: COLO 205 colon
[11] = tested on: DU-145 prostate
[12] = tested on: K-562 leukemia
[13] = tested on: MALME-3M melanoma
[14] = tested on: MDA-MB-231 breast
[15] = tested on: RXF 393 renal
[16] = tested on: SF-268 CNS
[17] = tested on: SF-295 CNS
[18] = tested on: SF-539 CNS
[19] = tested on: M14 melanoma

Compound | growth [1] [%] | growth [2] [%] | growth [3] | growth [4] [%] | growth [5] | growth [6] | growth [7] | growth [8] [%] | growth [9] | growth [10] | growth [11] | growth [12] | growth [13] | growth [14] | growth [15] | growth [16] [%] | growth [17] | growth [18] | growth [19]
CC(=O)Nc1ccc2c(c1)/C(=C\C=C/c1ccc([N+](C)(C)C)cc1)c1ccccc1-2 | 54.5 | 57.9 | 50.1% | 18.4 | 73.4% | 52% | 18.1% | 43.2 | 55.4% | 58.1% | 73% | 49.5% | 86.5% | 63.7% | 99.1% | 48.6 | 46.5% | 42.4% | 71.5%
COc1ccc2c(c1)NC(=O)CN2c1nc(C)nc2ccccc12 | 20.4 | 65.8 | 42.8% | 29.2 | 2.28% (active) | -5.74% (active) | -21.1% (active) | 21.3 | 19.8% | -35% (active) | -0.215% (active) | 9.83% (active) | 67.6% | 11.6% | 55.1% | 24.4 | 14.2% | -0.932% (active) | 10.8%
CCCCn1c(=O)c(C2CNC(=O)c3ccccc3N2)cc2ccccc21 (centres undefined) | 95 | 111 | 111% | 91.8 | 102% | 95.2% | 92.5% | 97.1 | 92.4% | 111% | 108% | 99.3% | 107% | 77.5% | 111% | 98.9 | 96.8% | 89.9% | 107%
O=C(O)C(=Cc1c2ccccc2cc2ccccc12)C(=O)O | 91.3 | 109 | 100% | 105 | 112% | 105% | 89.7% | 92.1 | 106% | 113% | 118% | 100% | 97.9% | 103% | 115% | 108 | 100% | 97.3% | 100%
CN(C)C/C=C/C(=O)Nc1cc2c(Nc3ccc(F)c(Cl)c3F)ncnc2cc1OCCOC(F)F | 26.6 | 25.1 | 1.96% (active) | 20.6 | 36.6% | -53.7% (active) | -25.7% (active) | 21.8 | 0.67% (active) | 20.1% | 10.4% | 5.47% (active) | 35.3% | -1.17% (active) | -29.4% (active) | 14.4 | 33.7% | 9.19% (active) | 41.5%
CC(Br)C(OC(=O)c1ccccc1Cl)c1cc2c(cc1Br)OCO2 (centres undefined) | 78.3 | 76.6 | 82.7% | 108 | 91.8% | 68.5% | 87.9% | 91.5 | 80.7% | 126% | 92.7% | 94.6% | 92.9% | 94.3% | 77.8% | 86.1 | 101% | 100% | 86.6%
CCN(CC)S(=O)(=O)c1ccc2[nH]c(=O)cc(C(=O)Nc3ccc(OC)cc3OC)c2c1 | 97.8 | 100 | 116% | 105 | 123% | 77.8% | 105% | 110 | 107% | 110% | 157% | 115% | 118% | 98.3% | 9.24% (active) | 95 | 97.9% | 133% | 109%
COc1cc(-c2csc(NC(=O)Nc3ccc(Cl)cc3Cl)n2)cc(OC)c1OC | 42.7 | 43.8 | 30.8% | 38.7 | 10.3% | 44% | 21.4% | 25.5 | 33% | 36.5% | 46.6% | 15.8% | 45% | 54.7% | 49.9% | 33.6 | 19.2% | 29.4% | 34.9%
O=C(C[N+](=O)[O-])c1ccc(Cl)cc1 | 104 | 110 | 112% | 104 | 111% | 101% | 109% | 106 | 98.5% | 116% | 111% | 103% | 114% | 110% | 115% | 108 | 111% | 104% | 101%
O=C1CCC(=O)N1Cc1ccccc1 | 86.7 | 89.5 | 98.2% | 107 | 106% | 89.9% | 102% | 102 | 104% | 111% | 105% | 108% | 110% | 98% | 87% | 94.7 | 102% | 105% | 94.7%
CC(CCc1ccccc1)NC(=O)c1n[nH]c(=O)c2ccccc12 (centres undefined) | 116 | 103 | 89.7% | 92.1 | 110% | 61.2% | 82.4% | 95.8 | 107% | 115% | 110% | 77.3% | 116% | 101% | 144% | 112 | 107% | 98.6% | 104%
COc1ccc(/C(=N\O)c2cc(OC)c(OC)c(OC)c2)c(OC)c1N | 34.7 | 78.2 | 48.4% | 39.7 | 6.35% (active) | 78.7% | -9.39% (active) | 43.2 | 34.7% | -0.741% (active) | 15.3% | 7.11% (active) | 48.9% | 36.9% | 16.8% | 42.1 | -9.97% (active) | -35.2% (active) | 7.17% (active)
Cc1c(C2=NNC(c3ccc4c(c3)OCO4)C2)[n+]([O-])c2ccccc2[n+]1[O-] (centres undefined) | 93.8 | 102 | 161% | 92.1 | 111% | 83.6% | 95.9% | 109 | 106% | 101% | 103% | 91.2% | 154% | 102% | 96.4% | 114 | 105% | 96.2% | 99.6%
COC(=O)CC/C(C)=N\Nc1ccc([N+](=O)[O-])cc1 | 95.8 | 76.3 | 76.5% | 59.7 | 24.8% | 92.7% | 38.4% | 24.6 | 75.4% | 54% | 85.5% | 4.87% (active) | 104% | 79.6% | 101% | 72.4 | 72.4% | 65.8% | 20.4%
O=S(=O)(NCCCNc1cc(-c2cn(-c3ccccc3)nc2-c2cccc(O)c2)ccn1)c1ccc(Cl)cc1 | 33.1 | 24.8 | 25.2% | 29.1 | 10.9% | -6.58% (active) | 20.2% | 18.8 | -11.8% (active) | -68.5% (active) | 39.9% | -8.45% (active) | -19.3% (active) | -17.3% (active) | 14.9% | 30.6 | -47.9% (active) | 21.6% | 8.6% (active)
COc1ccc(/C(=N/O)c2cc(F)c(F)c(OC)c2F)cc1O | 39.2 | 85.7 | 46% | 21.5 | 9.72% (active) | 50.8% | -56.7% (active) | 42 | 45% | 62.1% | 16.9% | 10.3% | 60.7% | 47.8% | 16.7% | 48.1 | 1.83% (active) | -22.8% (active) | 15.4%
